Data: PubChem BioAssay AID1159580 (chemical genetic matrix, 2015)
The campaign covered roughly 5,500 compounds. About 2,000 (36%) were called active. Another 18% or so got no clear call; they are omitted. Rule as the data show it: active = normalized growth mostly below about 0.91 (no sharp cut-off); inconclusive = no clear call, values can overlap the other calls; inactive = mostly above about 0.92. This is one part of the list.

Assay: chemical genetic growth profiling, strain panel (AID 1159580);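 also: tested at 20 µM; growth read once vehicle control cultures reached saturation at 30 °C; 1 = growth at the plate median or of vehicle wells; lower values mean less growth of the strain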
Details: growth OD

Measured: normalized growth

COc1c(Br)cc([N+](=O)[O-])c(OC)c1C(N)=O
inactive: S. cerevisiae deletion strains, locus YBR229C, strain ROT2, hits give low values 1.03 | S. cerevisiae deletion strains, locus YCL061C, strain MRC1, hits give low values 1.01 | S. cerevisiae deletion strains, locus YDL101C, strain DUN1, hits give low values 1.03 | S. cerevisiae deletion strains, locus YDL134C, strain PPH21, hits give low values 1.01 | S. cerevisiae deletion strains, locus YDR150W, strain NUM1, hits give low values 0.986 | S. cerevisiae deletion strains, locus YEL061C, strain CIN8, hits give low values 1.02 | S. cerevisiae deletion strains, locus YGR078C, strain PAC10, hits give low values 1.02 | S. cerevisiae deletion strains, locus YHR030C, strain SLT2, hits give low values 1.07 | S. cerevisiae deletion strains, locus YHR087W, strain rtc3, hits give low values 1.01 | S. cerevisiae deletion strains, locus YJL187C, strain SWE1, hits give low values 1 | S. cerevisiae deletion strains, locus YJR043C, strain POL32, hits give low values 1.04 | S. cerevisiae deletion strains, locus YJR075W, strain HOC1, hits give low values 1.01 | S. cerevisiae deletion strains, locus YLR039C, strain RIC1, hits give low values 1.02 | S. cerevisiae deletion strains, locus YLR058C, strain SHM2 (second series), hits give low values 1.01 | S. cerevisiae deletion strains, locus YLR085C, strain ARP6, hits give low values 1.02 | S. cerevisiae deletion strains, locus YLR262C, strain YPT6, hits give low values 1.01 | S. cerevisiae deletion strains, locus YML094W, strain GIM5, hits give low values 1 | S. cerevisiae deletion strains, locus YMR219W, strain ESC1, hits give low values 1.03 | S. cerevisiae deletion strains, locus YMR263W, strain SAP30, hits give low values 0.946 | S. cerevisiae deletion strains, locus YNL153C, strain GIM3, hits give low values 1.02 | S. cerevisiae deletion strains, locus YNL298W, strain CLA4 (second series), hits give low values 1.01 | S. cerevisiae deletion strains, locus YNL322C, strain KRE1, hits give low values 1.02 | S. cerevisiae deletion strains, locus YNR030W, strain Alg12, hits give low values 1.03 | S. cerevisiae deletion strains, locus YPL055C, strain LGE1, hits give low values 0.928 | S. cerevisiae deletion strains, locus YPL241C, strain CIN2, hits give low values 1.02 | S. cerevisiae deletion strains, locus YPR135W, strain CTF4, hits give low values 1.1 | S. cerevisiae strains, strain wild type, hits give low values 1.03
